From PubChem BioAssay (NCI)
Compounds without any hit were thinned out: in the full panel of roughly 83,000, 20% have a hit.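 Single-concentration screen, 48 h exposure, 96-well plates. Endpoint: percent growth. Below 10 = active.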 A number with no mark means an inactive call. Calls of active or inactive are those of the source.

Assays:
Experiment in all cases: NCI-60 one-dose screen, 48 h (100 = growth as untreated, 0 = no growth, -100 = all killed)
Details in all cases: 10 µM unless noted
[1] = system: HCT-15 colon
[2] = system: HT29 colon
[3] = system: SNB-75 CNS
[4] = system: SNB-19 CNS
[5] = system: U251 CNS
[6] = system: PC-3 prostate
[7] = system: SK-MEL-5 melanoma
[8] = system: UACC-62 melanoma
[9] = system: LOX IMVI melanoma
[10] = system: SK-MEL-28 melanoma

SMILES | growth [1] | growth [2] | growth [3] | growth [4] | growth [5] | growth [6] | growth [7] | growth [8] | growth [9] | growth [10]
C[C@H]1[C@H](C)CC[C@]2(C(=O)OCCCC[P+](c3ccccc3)(c3ccccc3)c3ccccc3)CC[C@]3(C)C(=CC[C@@H]4[C@@]5(C)CC[C@H](OC(=O)C(Cl)Cl)C(C)(C)[C@@H]5CC[C@]43C)[C@H]12 | -68.8% (active) | -55.5% (active) | -24.5% (active) | -56.1% (active) | -88.6% (active) | -60.8% (active) | -100% (active) | -67.8% (active) | -99.6% (active) | -77.4% (active)
CCOc1ccccc1C(=O)/C=C/c1cc2ccccc2[nH]c1=O | -58.9% (active) | -44.6% (active) | 21% | -72.9% (active) | -92.2% (active) | 14.9% | -78.3% (active) | -65.3% (active) | -81.8% (active) | -3.66% (active)
COC(=O)c1ccc2c(c1)n(Cc1ccc3ccccc3c1)c[n+]2Cc1ccc2ccccc2c1 | 98.6% | 10.1% | 60.1% | 33.1% | 32.9% | 29.6% | 4.24% (active) | -15.9% (active) | 23.9% | 21.6%
CCOC(=O)/C(=C/c1c(-c2ccccc2)[nH]c2ccccc12)C(=O)c1ccc(Cl)cc1 | 21.2% | 44% | 35% | 79.4% | 50.5% | 12.5% | 53.4% | 43.5% | 44.3% | 75.6%
CCCn1c2cc(OCc3cn(-c4ccc(Cl)cc4)nn3)ccc2c2ccnc(C)c21 | 67.6% | 30.7% | 92.5% | 80.6% | 47.5% | 71.2% | 70.6% | 74.9% | 65.1% | 92.3%
O=C1CCc2ccccc2N1 | 103% | 102% | 78.1% | 96.2% | 102% | 102% | 98.9% | 97.6% | 94.4% | 104%
